ALR inh: inhibitors of human ALR sulfhydryl oxidase, primary screen, biochemical, H2O2 detection, HRP-luminol luminescence, single point | purified ALR, DTT oxidation | inhibition, % (no concentration beside the values) | 290,000 compounds, 3.8% hits | AID 485317, 2010;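 active = mean replicate inhibition above about 79%, with every replicate also reaching it, limit read from the data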
Target sequence (P55789 whole entry, looked up): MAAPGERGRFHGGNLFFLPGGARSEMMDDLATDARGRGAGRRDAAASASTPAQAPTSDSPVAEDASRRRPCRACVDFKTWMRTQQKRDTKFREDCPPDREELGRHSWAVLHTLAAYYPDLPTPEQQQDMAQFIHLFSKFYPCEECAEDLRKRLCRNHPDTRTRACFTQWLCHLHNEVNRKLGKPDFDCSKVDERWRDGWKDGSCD
APOBEC3A inh: APOBEC3A ssDNA deaminase inhibitors, primary screen, selectivity assay for APOBEC3G inhibitor project, biochemical, FAM/TAMRA oligo cleavage fluorescence; 330,000 compounds, 0.41% hits; inhibition, % at 20 µM; AID 493011, 2011; DNA dC->dU-editing enzyme APOBEC-3A (Homo sapiens), P31941; recombinant A3A, FAM/TAMRA ssDNA deamination fluorescence;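 active = at least 40% inhibition at 20 µM here, with at most 30% in a related deaminase screen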;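 note: plate controls were A3A with DMSO for no effect and wells lacking A3A enzyme for full effect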
APOBEC3G inh: APOBEC3G DNA deaminase inhibitors, primary screen, biochemical, fluorescence, single-stranded DNA substrate, uHTS. recombinant A3G, ssDNA deamination FAM/TAMRA fluorescence. 330,000 compounds, 0.28% hits. inhibition, % at 20 µM;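 active = inhibition of at least 40% at 20 µM, with no more than 30% in the related APOBEC3A deaminase screen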;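 note: plate controls were DMSO wells with A3G for no effect and wells lacking A3G enzyme for full effect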
rCAG binder: binders of r(CAG) RNA repeats, primary screen, biochemical, fluorescence; r(CAG) RNA repeat, TO-PRO-1 dye displacement fluorescence; 370,000 compounds, 1.3% hits; inhibition, % at 3 µM;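 active = inhibition above the plate cutoff, the mean of all test compounds on that plate plus 3 SD, cut at about 35% in these data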;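 note: 0% = DMSO alone and 100% = 100 µM mitoxantrone as full dye displacement; higher means more dye released from RNA so lower well fluorescence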
PHOSPHO1 block: PubChem AID 1565; recombinant PHOSPHO1, absorbance phosphatase assay; inhibition, % at 13.3 µM; 290,000 compounds, 1.1% hits; in the data active = inhibition above about 60%
Target sequence (Q8TCT1 whole entry, looked up): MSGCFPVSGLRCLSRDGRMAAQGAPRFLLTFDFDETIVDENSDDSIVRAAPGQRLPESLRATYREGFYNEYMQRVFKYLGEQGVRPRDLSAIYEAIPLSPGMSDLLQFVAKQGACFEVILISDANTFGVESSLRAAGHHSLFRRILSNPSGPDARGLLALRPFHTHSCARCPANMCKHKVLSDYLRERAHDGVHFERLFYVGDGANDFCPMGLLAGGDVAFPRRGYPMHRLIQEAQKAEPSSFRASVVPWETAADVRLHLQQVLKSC
aDG glyco act: activators of alpha-DG glycosylation, primary screen, uHTS, Pro5-aDG cells, AlphaScreen; alpha-DG glycosylation AlphaScreen (IIH6); 0% Pro5, 100% B10-LARGE cell signal; activation, % at 10 µM; 360,000 compounds, 0.22% hits;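 active = activation of at least 8% versus controls, or a plate z-score of at least 8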;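 note: Pro5 are CHO cells carrying HIG-tagged alpha-DG that lacks glycosylation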
Active calls of the source: *. Shown are actives, neighbours in structure and some others; about 5.4% of the full set was active somewhere.

O=C(CN1CCc2onc(-c3ccc(-n4cc(C5=CCCCC5)nn4)cc3)c2C1=O)N1CCOCC1 was read as rCAG binder 3.
For CCOC(=O)C1(C)CCCN1C(=O)c1ccc(N(C)C)cc1 (centres undefined) the results were rCAG binder 1 and aDG glyco act 0.
For Cc1ccc2nc(-c3cccc(S(=O)(=O)N(C)C)c3)cn2c1 the results were ALR inh 99*, APOBEC3A inh -3, APOBEC3G inh -1, rCAG binder 3, PHOSPHO1 block 48 and aDG glyco act 0.
Screening c1ccc2c(-c3cc(NCc4ccncc4)n4nccc4n3)cccc2c1 returned rCAG binder 2 and aDG glyco act 0.
Screening CC1=C(C(=O)N(C(C)C)C(C)C)CC(CC(=O)NCCCCc2ccccc2)C(=O)N1Cc1ccc(F)cc1 (centres undefined) returned rCAG binder 0 and aDG glyco act 0.
COc1ccc(NC(=O)CSc2nc(NS(=O)(=O)c3ccccc3)cc(=O)[nH]2)cc1 was read as ALR inh 100*, APOBEC3A inh 4, APOBEC3G inh 0, rCAG binder 8, PHOSPHO1 block 47 and aDG glyco act 0.
For COc1ccccc1/C=C\C=N\n1c(C2CCCCC2)n[nH]c1=S the results were ALR inh 2, APOBEC3A inh -1, APOBEC3G inh -3, rCAG binder 11, PHOSPHO1 block 18 and aDG glyco act 0.
COc1cccc(C(=O)Cn2c(NCCO)nc3ccccc32)c1 was read as ALR inh 2, APOBEC3A inh -4, APOBEC3G inh -10, rCAG binder 0, PHOSPHO1 block -2 and aDG glyco act 0.
Screening COc1ccc(NC(=O)C2(C)CCN2CCOc2ccc(C)cc2)cc1OC (centres undefined) returned rCAG binder -1 and aDG glyco act 0.
COc1ccc(-n2nnnc2SCC(=O)Nc2cccc(NC(C)=O)c2)cc1OC was read as ALR inh 99*, APOBEC3A inh -5, APOBEC3G inh -3, rCAG binder 3, PHOSPHO1 block -9 and aDG glyco act 0.
Cc1cc(N)ccc1N1CCCC1 was read as ALR inh 98*, APOBEC3A inh -10, APOBEC3G inh 29, PHOSPHO1 block 2 and aDG glyco act 0.
For CC(=O)NCCn1c(SCc2ccccc2F)nc2ccccc2c1=O the results were ALR inh -5, APOBEC3A inh 3, APOBEC3G inh 4, rCAG binder -7, PHOSPHO1 block 16 and aDG glyco act 0.
For Cc1cc(NC(=O)c2cccs2)n(-c2ccccc2)n1 the results were ALR inh 86*, APOBEC3A inh -2, APOBEC3G inh -5, rCAG binder 3, PHOSPHO1 block 18 and aDG glyco act 0.
Screening CCNC(=O)C1(C)CCCN(C(=O)c2nc(C)oc2C)C1 (centres undefined) returned rCAG binder 1 and aDG glyco act 0.
`COC(=O)[C@]12C[C@H](CC(=O)NCC3CCCCC3)C(=O)N(Cc3cccc4ccccc34)C1=C[C@H](COCc1ccccc1)O[C@@H]2C` gave rCAG binder 9.
Screening COc1ccccc1NC(=O)c1c[nH]c2ccccc12 returned ALR inh -9, APOBEC3A inh 15, APOBEC3G inh -8, rCAG binder 1 and aDG glyco act 0.
C=CCOc1c(Cl)cc(CNc2ccc3[nH]c(=O)[nH]c3c2)cc1OC was read as ALR inh 98*, APOBEC3A inh 2, APOBEC3G inh -3, rCAG binder -2, PHOSPHO1 block 2 and aDG glyco act 0.
`COC(=O)[C@]12C[C@H](CC(=O)NCc3ccccc3)C(=O)N(Cc3ccco3)C1=C[C@H](COCc1ccccc1)O[C@@H]2C` gave rCAG binder 14.
Screening C/C(=N\Nc1ccc(Cl)c(C(=O)O)c1)c1cccc2ccccc12 returned ALR inh -8, APOBEC3A inh 23, APOBEC3G inh 18, rCAG binder 20, PHOSPHO1 block 15 and aDG glyco act 0.
`CCCN(CCC)CCCNC(=O)CS(=O)Cc1nc(-c2ccc(OC)c(OC)c2)oc1C` (centres undefined) gave ALR inh 100*, APOBEC3A inh 12, APOBEC3G inh 2, rCAG binder -6, PHOSPHO1 block 0 and aDG glyco act 0.
CCN(CC)CCn1c2c(c(SCC(=O)Nc3ccccc3Cl)nc1=O)CCCC2 was read as ALR inh -16, APOBEC3A inh -1, APOBEC3G inh -5, rCAG binder -8 and aDG glyco act 0.
For CCN(CC)Cc1ccc(NC(=O)c2sc3cc(Cl)ccc3c2Cl)cc1 the results were APOBEC3A inh 0, APOBEC3G inh 10, rCAG binder 12, PHOSPHO1 block 60* and aDG glyco act 0.
For Cc1nnc(SCC(=O)c2cc(C)n(-c3ccc4c(c3)OCO4)c2C)s1 the results were ALR inh -23, APOBEC3A inh -6, APOBEC3G inh -3, rCAG binder 11, PHOSPHO1 block 92* and aDG glyco act 1.
`O=C(CSc1nc2ccccc2c(=O)[nH]1)Nc1ccc(C(=O)O)cc1` gave APOBEC3A inh 5, APOBEC3G inh -4, rCAG binder 2, PHOSPHO1 block 16 and aDG glyco act 0.
Cc1oc(-c2ccccc2F)nc1CSCC(=O)NC1CCC(C)CC1 (centres undefined) was read as ALR inh -35, APOBEC3A inh -1, APOBEC3G inh -4, rCAG binder -4, PHOSPHO1 block 29 and aDG glyco act 1.
For C=CCn1c(=N)n(CC(=O)OCC)c2ccccc21 the results were ALR inh 99*, APOBEC3A inh 1, APOBEC3G inh 1, rCAG binder -1, PHOSPHO1 block 13 and aDG glyco act 0.
For COc1cc(/C=C2\SC(=S)NC2=O)ccc1OS(=O)(=O)c1ccccc1 the results were ALR inh 57, APOBEC3A inh 0, APOBEC3G inh 16 and PHOSPHO1 block 6.
Screening CN(C)c1ccc(-c2n[nH]c(=S)n2-c2ccccc2)cc1 returned ALR inh 95*, APOBEC3A inh -2, APOBEC3G inh 22, rCAG binder 2, PHOSPHO1 block 29 and aDG glyco act 0.
Screening O=C(Nc1ccccc1)c1ccc(=O)n(Cc2ccc(F)c(F)c2)c1 returned ALR inh -2, APOBEC3A inh -1, APOBEC3G inh -1, rCAG binder -7, PHOSPHO1 block 65* and aDG glyco act 2.
C=CCN1CC(O)=C(c2nc3ccccc3[nH]2)C1=N was read as ALR inh 83*, APOBEC3A inh 1, APOBEC3G inh -3, rCAG binder -3, PHOSPHO1 block 32 and aDG glyco act 0.
